We go through four molecules from PubChem BioAssay.

Each structure is given as a SMILES string. Calls of active or inactive are those of the source. No rule for the calls is given here.

Experiment [1] in a line: liver-stage malaria parasite load reduction – cell-based, known kinase inhibitor set, luminescence, hepatoma host viability (AID 624392).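 Also: infected cells incubated roughly two days before readout.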 The conditions noted are these: Plasmodium liver stage in hepatoma cells, luciferase luminescence, concentration not given here; liver cell % of control: measured here: host liver cell viability; parasite % of control: stronger effect = lower value.

A short description of experiment [2]: altered dexamethasone sensitivity, NF-kB reporter, cell-based, luciferase, IL-1B stimulus (AID 624486).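 As to percent of negative control (+Dex): 100% = mean signal of vehicle control wells on the plate.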 The note with it: IL-1B + dexamethasone, luminescence; percent of negative control (+Dex): actives lie on both sides, concentration not given here; z-score: measured here: IL-1B alone, no Dex.
Experiment [3] concerns the target Cellular tumor antigen p53 (Homo sapiens) (UniProt P04637). Briefly: GFP-p53 level modulators in HPV16+ cells – imaging, known kinase inhibitor set, EGFP/DsRed ratio (AID 1053116).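 Also: cells exposed to compounds for 24 h at 37 °C before reading.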 The conditions noted are these: GFP-p53 stability, stronger effect = higher value; EGFP object count: measured here: GFP-p53 positive objects count.
Experiment [4] is described as follows: inducers of IRF3 signaling, differentiated THP-1 – cell-based, PMA-stimulated THP-1, luminescence (AID 1053176). The conditions noted are these: PMA-differentiated THP-1, IRF3 reporter luminescence; stronger effect = higher value.

Chain of Cellular tumor antigen p53 (Homo sapiens) (P04637 whole entry, looked up): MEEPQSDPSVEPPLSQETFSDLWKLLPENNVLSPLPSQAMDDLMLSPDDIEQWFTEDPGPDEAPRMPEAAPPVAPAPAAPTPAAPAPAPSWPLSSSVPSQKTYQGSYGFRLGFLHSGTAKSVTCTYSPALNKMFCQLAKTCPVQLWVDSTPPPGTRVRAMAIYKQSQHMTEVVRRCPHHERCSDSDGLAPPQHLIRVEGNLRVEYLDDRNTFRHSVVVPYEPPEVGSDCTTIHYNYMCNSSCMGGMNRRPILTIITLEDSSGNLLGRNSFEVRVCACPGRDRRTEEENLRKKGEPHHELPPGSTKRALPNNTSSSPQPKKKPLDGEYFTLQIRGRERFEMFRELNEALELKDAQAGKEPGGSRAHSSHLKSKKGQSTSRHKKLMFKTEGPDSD

Take `CC(=O)N[C@H](Cc1ccc(OP(=O)(O)O)cc1)C(=O)N[C@@H]1CCC(=O)N2CCC[C@@H](C(=O)N[C@H]3CCc4ccccc43)N2C1=O`: in experiment [1], the liver cell % of control is 122% and the parasite % of control is 61.5% (inactive). Moreover, in experiment [2], the percent of negative control (+Dex) was 95.5% (inactive) and the z-score was found to be 0.9. Further, in experiment [3], the EGFP object count was 6 and the EGFP/DsRed ratio is 0.211 (inactive). In experiment [4], the fraction signal is -0.003 (inactive).

Consider `COc1ccc(CCN=C2NC(=O)C(=Cc3ccc4ncccc4c3)S2)cc1`, for which, in experiment [1], the liver cell % of control came out at 99.3% and the parasite % of control was 48.7% (inactive). In experiment [2], the percent of negative control (+Dex) was 100% (inactive) and the z-score came to 0.55. In experiment [3], the EGFP object count worked out at 3 and the EGFP/DsRed ratio was 0.381 (inactive). Also, the fraction signal in experiment [4] was 0.001 (inactive).

As to `O=C1C(c2c[nH]c3ccccc23)=C(c2c[nH]c3ccccc23)C(=O)N1O`, in experiment [1], the liver cell % of control was found to be 107% and the parasite % of control is 29% (inactive). Besides, in experiment [2], the percent of negative control (+Dex) is 94% (inactive) and the z-score was -1.25. Also, in experiment [3], the EGFP object count came out at 5.5 and the EGFP/DsRed ratio was 0.0849 (inactive). Also, the fraction signal in experiment [4] was 0.0015 (inactive).

Take `Nc1c(C(=O)c2ccccc2)cnn1-c1ccc(F)cc1`: in experiment [1], the liver cell % of control was determined as 97.1% and the parasite % of control is 76.7% (inactive). Moreover, in experiment [2], the percent of negative control (+Dex) was 152% (active) and the z-score was 5.57. For the same molecule, in experiment [3], the EGFP object count turned out to be 5 and the EGFP/DsRed ratio is 0.17 (inactive). The fraction signal in experiment [4] was -0.0025 (inactive).
